# Experimental data: PubChem BioAssay (NCI)
# Values joined by “and” are separate entries in the source; they are usually repeats but may differ in a detail not shown here. Equal entries are not always repeated. The panel holds about 83,000 compounds, 20% with a hit somewhere; the sample as a whole holds those more often.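 Values shown are percent growth following 48 h exposure of cells in 96-well plates to a single concentration of compound; below 10 was considered active.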 Values without a mark were called inactive. Active and inactive are the calls of the source.
# Tested on: MDA-MB-468 breast
# Experiment: NCI-60 one-dose screen, 48 h (100 = growth as untreated, 0 = no growth, -100 = all killed)
# Details: 10 µM unless noted
row,SMILES,growth
1,Cc1ccc2c(c1)C(=O)c1c-2c(OCCCN(C)C)nc2ccccc12,28.9%
2,CCN(CC)c1ccc(/C=N/N=C(N)N)cc1,26%
3,Nc1cc2c(cc1Cl)-c1ccc(Cl)cc1C2=O,86.1%
4,COc1ccc(C(=NN=C(N)N)c2ccc(OC)cc2)cc1,-17.7% (active)
5,CCOc1ncc([N+](=O)[O-])c(OCC)n1,115%
6,COc1cccc(-c2nn(-c3ccccc3)cc2-c2ccnc(NCCNS(=O)(=O)c3ccc(Cl)cc3)c2)c1,16.9%
7,CCOC(=O)C1=C(C)N2C(=NC3=C(CCCC/C3=C\c3ccccc3)C2c2ccccc2)S1 (stereo not given),103%
8,CCCCOC1NC(=O)NC(=O)C1(F)C(=O)OCC (stereo not given),93.8% and 101%
9,CN(C)C(=O)c1cc(-c2ccc3ncnc(NCc4ccccc4)c3c2)cnc1N,71.9%
10,O=S(=O)(NCCCNc1cc(-c2cn(-c3ccccc3)nc2-c2cccc(O)c2)ccn1)c1ccccc1,4.3% (active)
11,N#Cc1c(N)nc(-c2cc(F)cc(C(F)(F)F)c2)nc1-c1ccccc1F,62.8%
12,CN1C(=O)N(C)C2C1NN=c1s/c(=C\c3ccc(F)cc3)c(=O)n12 (stereo not given),-11.4% (active)
13,Cc1cc2c(c(C)c1Cl)C(=O)/C(=C/c1ccco1)O2,-2.58% (active)
14,O=C1C(Cl)=C(NCCCN(CCCNC2=C(Cl)C(=O)c3ccccc3C2=O)C2=C(Cl)C(=O)c3ccccc3C2=O)C(=O)c2ccccc21,-7.83% (active)
15,COc1ccc(SC2c3ccc(C)cc3Oc3nc(N)c(C#N)c(N)c32)cc1 (stereo not given),-51% (active)
16,COc1ccc2c(c1OC)C(=O)O[C@H]2[C@H]1c2c(cc3c(c2OC)OCO3)CCN1C,90.3%
17,Clc1ccc2[nH]cc(-c3nc(-c4c[nH]c5ncccc45)cs3)c2c1,45.2%
18,CCOC(=O)CNC1=C(Cl)C(=O)N(Cc2ccc(Cl)cc2)C1=O,105%
19,COc1ccc(OC)c(/C=C2\Oc3cc(OCCN4CCC(Cc5ccccc5)CC4)ccc3C2=O)c1,64.8%
20,COc1ccccc1C(=O)CSc1nc(Nc2ccc(S(N)(=O)=O)cc2)c2ccccc2n1,99.7%

row,SMILES,growth
1,Cc1c(C)c2c(c(C)c1NC(=O)/C=C\C(=O)O)CCC(C)(CCCC(C)CCCC(C)CCCC(C)C)O2 (stereo not given),-45.3% (active)
2,c1cc(C2CCCCC2)ccc1-c1cnc2nonc2n1,2.69% (active)
3,O=C1Nc2ccc(Br)cc2/C1=N\c1nnc(-c2ccc(Cl)cc2)o1,51.8%
4,C=C(C)[C@@H]1CC[C@]2(CNCCO)CC[C@]3(C)[C@H](CC[C@@H]4[C@@]5(C)CCC(N)[C@@](C)(CO)[C@@H]5CC[C@]43C)[C@@H]12 (stereo not given in full),-86.8% (active)
5,O=C1c2c(c3c4cccnc4[nH]c3c3ccc4ccccc4c23)C(=O)N1CCO,57.6%
6,C[N+](C)=c1ccc2nc3c(cc(Nc4ccccc4)c4ccccc43)oc-2c1,-14.8% (active)
7,NNC(=O)c1sc2nc(-c3cnccn3)cc(-c3cccs3)c2c1N,97.2%
8,N#Cc1c2ccccc2nc2ccccc12,84.5%
9,CCN(CC)CCCC(C)Nc1cc(-c2cccc(OC(F)(F)F)c2)nc2ccc(N3CCCC3)cc12 (stereo not given),-56.3% (active)
10,CCOC(=O)c1c(C)nc2c(c1N)/C(=C/c1ccc(OC)cc1)C(=O)N2Cc1ccc(F)cc1,-16.4% (active)
11,c1ccc2sc(SCCCn3ccnc3)nc2c1,61.8%
12,COc1ccc(C2C(C#N)=C(N)Oc3c2ccc2ccccc32)cc1 (stereo not given),14.5%
13,COc1cc(-c2cc(-c3nc4ccc(F)cc4[nH]3)[nH]n2)cc(OC)c1OC,16.6%
14,CN(C)Cc1cn(-c2ncc(-c3ccc(C(F)(F)F)cc3)c(NC3CCCCCC3)n2)nn1,82.9%
15,C=C(C(=O)c1ccccc1)C(NC(C)(C)C)c1ccccc1 (stereo not given),-37.3% (active)
16,CCCCCCCCCCCCCCCCN(C(C)c1ccccc1)S(=O)(=O)c1ccc(OC)c(N)c1 (stereo not given),119%
17,CCOC(=O)c1nn(-c2ccccc2)c(=O)c2c(N)c(C#N)c(-c3cccs3)cc12,69.9%
18,CCC(C)C(N)C(=O)NNc1n[nH]c(=S)n1N (stereo not given),104%
19,O=C(/C=C/c1cccc(Nc2ccnc3cc(Cl)ccc23)c1)c1ccc(Cl)cc1,27.6%
20,COc1ccc(C(C)=O)cc1S(N)(=O)=O,99.4%
